Measurements published in PubChem BioAssay (Tox21).
Several values for one entry are separate records, joined by “and”; a condition that tells them apart may be missing. Identical values can stand only once. Records with an inconclusive call do not appear. Some compounds were tested as several samples or in several runs, with calls that do not always agree. Activity calls are given as the source filed them. Unless noted, the call rests on the fitted dose curve; in most records, active means well fitted curve in the direction sought with a large enough effect in the repeat runs; inconclusive means weak or mixed curves; inactive means no such curve, though single readings can be large; an effect the other way counts as inactive or inconclusive.

Key:
[1] = qHTS assay for identifying genotoxic compounds that show differential cytotoxicity against isogenic chicken DT40 cell lines with known DNA damage response pathways - wild type cell line (AID 743012); further: nearly all actives have a fitted effect of over 60% in size; further: potency means the concentration at half of the fitted maximal effect
How it was run: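 Parental DNA repair-proficient DT40 cells, 300 per well, were pre-incubated ~0.5 h at 37 C/5% CO2, pin-dosed with compounds in DMSO, then incubated 40 h. Viability was read as CellTiter-Glo luminescence after 30 min at room temperature.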

[2] = qHTS assay for identifying genotoxic compounds that show differential cytotoxicity against isogenic chicken DT40 cell lines with known DNA damage response pathways - Rev3 mutant cell line (AID 743014); further: nearly all actives have a fitted effect of over 55% in size; further: potency means the concentration at half of the fitted maximal effect
[3] = qHTS assay for identifying genotoxic compounds that show differential cytotoxicity against isogenic chicken DT40 cell lines with known DNA damage response pathways - Rad54/Ku70 mutant cell line (AID 743015); further: nearly all actives have a fitted effect of over 60% in size; further: potency means the concentration at half of the fitted maximal effect
[4] = target: Androgen receptor (Homo sapiens) (UniProt P10275); test: qHTS assay to identify small molecule agonists of the androgen receptor (AR) signaling pathway using the MDA cell line (AID 743040; further: nearly all actives have a fitted effect of over 20% in size)
How it was run: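 After a 5 h incubation at 37C and 0% CO2, MDA-kb2 reporter cells were dosed with compounds in DMSO and kept 16 h under the same conditions. Luciferase activity was then read as luminescence with ONE-Glo.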

[5] = qHTS assay to identify small molecule antagonists of the androgen receptor (AR) signaling pathway using the MDA cell line - cell viability counter screen (AID 743041; further: nearly all actives have a fitted effect of over 45% in size; further: potency means the concentration at half of the fitted maximal effect)
How it was run: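 R1881-driven MDA-kb2 AR-luc cells, 3,000/well, were dosed with library compounds for 16 h; cell health came from CellTiter-Fluor fluorescence in the reporter wells.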

[6] = qHTS assay to identify small molecule antagonists of the thyroid receptor (TR) signaling pathway - cell viability counter screen (AID 743064); further: nearly all actives have a fitted effect of over 50% in size; further: potency means the concentration at half of the fitted maximal effect
How it was run: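 GH3.TRE-Luc cells, 4 h pre-plating; cpd + T3 1 nM final; 37 °C 23.5 h; CellTiter-Fluor 30 min; fluorescence read.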

[7] = target: Androgen receptor (Homo sapiens) (UniProt P10275); test: qHTS assay to identify small molecule antagonists of the androgen receptor (AR) signaling pathway using the MDA cell line (AID 743042; further: nearly all actives have a fitted effect of over 55% in size; further: potency means the concentration at half of the fitted maximal effect)
How it was run: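 Antagonist mode: compounds plus R1881 agonist added to MDA-kb2 AR-luc cells, incubated 16 h at 37C. Luciferase reporter luminescence quantified, with multiplexed CellTiter-Fluor readout for cell viability.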

[8] = qHTS assay to identify small molecule antagonists of the androgen receptor (AR) signaling pathway - cell viability counter screen (AID 743033; further: nearly all actives have a fitted effect of over 45% in size; further: potency means the concentration at half of the fitted maximal effect)
[9] = target: Androgen receptor (Homo sapiens) (UniProt P10275); test: qHTS assay to identify small molecule antagonists of the androgen receptor (AR) signaling pathway (AID 743035; active means well fitted inhibition curve with a large enough effect in the signal ratio in the repeat runs, not every such curve was filed as active; the % refers to the signal ratio; further: potency means the concentration at half of the fitted maximal effect)
How it was run: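 HEK293 cells stably carrying a UAS-driven beta-lactamase reporter (AR-UAS-bla GripTite) were plated for 4 h at 37C, then given compound and the agonist R1881 and incubated 16 h. Reporter activity was read by LiveBLAzer B/G FRET fluorescence after 2 h at room temperature.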

Sequence of Androgen receptor (Homo sapiens) (P10275 whole entry, looked up): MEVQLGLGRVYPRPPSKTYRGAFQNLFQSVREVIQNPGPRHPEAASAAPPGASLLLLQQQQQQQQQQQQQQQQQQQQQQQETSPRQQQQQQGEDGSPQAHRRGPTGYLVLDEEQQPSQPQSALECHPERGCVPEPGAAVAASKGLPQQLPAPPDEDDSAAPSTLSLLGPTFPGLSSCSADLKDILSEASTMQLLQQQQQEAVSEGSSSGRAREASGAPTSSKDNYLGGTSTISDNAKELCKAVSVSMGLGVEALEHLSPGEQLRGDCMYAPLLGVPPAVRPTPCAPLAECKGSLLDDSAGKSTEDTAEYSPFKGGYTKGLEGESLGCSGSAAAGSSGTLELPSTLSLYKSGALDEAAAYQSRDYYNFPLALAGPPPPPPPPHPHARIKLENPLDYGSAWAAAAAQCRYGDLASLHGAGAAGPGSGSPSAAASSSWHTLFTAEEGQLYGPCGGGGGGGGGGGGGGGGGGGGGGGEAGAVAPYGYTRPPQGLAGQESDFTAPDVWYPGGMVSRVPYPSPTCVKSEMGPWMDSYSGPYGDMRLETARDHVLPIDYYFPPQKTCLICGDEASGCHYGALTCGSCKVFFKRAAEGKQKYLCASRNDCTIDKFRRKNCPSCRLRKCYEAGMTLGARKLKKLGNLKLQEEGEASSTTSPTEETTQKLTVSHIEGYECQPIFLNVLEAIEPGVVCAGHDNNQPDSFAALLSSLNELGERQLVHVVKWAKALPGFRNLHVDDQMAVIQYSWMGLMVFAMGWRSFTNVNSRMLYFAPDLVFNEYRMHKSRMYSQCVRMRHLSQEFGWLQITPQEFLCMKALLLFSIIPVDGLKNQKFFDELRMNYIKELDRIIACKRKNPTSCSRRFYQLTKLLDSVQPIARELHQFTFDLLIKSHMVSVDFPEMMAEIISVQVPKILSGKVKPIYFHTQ

Structure (SMILES): CCOP(=O)(NC(C)C)Oc1ccc(SC)c(C)c1 (stereo unspecified)
- Potency [1]: 7.7 µM (active)
- Potency [2]: 18.8 µM (active)
- Potency [3]: 40.1 µM (active)
- Potency [4]: inactive
- Potency [5]: inactive
- Potency [6]: 61.1 µM (active)

Structure (SMILES): CN(C)c1ccc(N=Nc2ccccc2)cc1
- Potency [1]: inactive
- Potency [2]: inactive
- Potency [5]: inactive
- Potency [6]: inactive

Structure (SMILES): COP(=O)(OC)SCn1c(=O)oc2cc(Cl)cnc21
- Potency [4]: inactive
- Potency [5]: inactive
- Potency [7]: 48.6 µM (active)

Structure (SMILES): O=CC(Br)(Br)Br
- Potency [2]: 24.3 µM (active)
- Potency [5]: inactive
- Potency [6]: 19.3 µM (active)

Structure (SMILES): O=[N+]([O-])c1ccc(Oc2ccc(C(F)(F)F)cc2[N+](=O)[O-])cc1
- Potency [1]: 19.3 µM (active)
- Potency [3]: 24.3 µM (active)
- Potency [6]: inactive

Structure (SMILES): CCOCCOC(C)=O
- Potency [3]: inactive
- Potency [8]: inactive
- Potency [5]: inactive

Structure (SMILES): C1CCC2CCCCC2C1 (stereo unspecified)
- Potency [1]: inactive
- Potency [3]: inactive
- Potency [5]: inactive
- Potency [6]: inactive

Structure (SMILES): CC(C)OS(C)(=O)=O
- Potency [1]: inactive
- Potency [3]: inactive
- Potency [8]: inactive
- Potency [6]: inactive

Structure (SMILES): CCN(CC)c1c([N+](=O)[O-])cc(C(F)(F)F)c(N)c1[N+](=O)[O-]
- Potency [1]: 19.3 µM (active)
- Potency [3]: 17.2 µM (active)
- Potency [9]: 43.6 µM (active)
- Potency [4]: inactive
- Potency [5]: inactive
- Potency [7]: inactive
- Potency [6]: inactive

Structure (SMILES): CN(C)C1CSSSC1
- Potency [3]: 21.7 µM (active)
- Potency [8]: inactive
- Potency [5]: inactive
- Potency [6]: inactive

Structure (SMILES): CC(C)(O)c1cnn2c(-c3ccc(F)c(-c4c(F)cccc4C#N)c3)cnc2n1
- Potency [1]: 48.6 µM (active)
- Potency [3]: 21.7 µM (active)
- Potency [8]: inactive
- Potency [4]: inactive
- Potency [7]: inactive

Structure (SMILES): O=c1ssc(Cl)c1Cl
- Potency [1]: 3.44 µM (active)
- Potency [3]: 3.44 µM (active)
- Potency [8]: 43.6 µM (active)
- Potency [5]: inactive
- Potency [6]: 48.6 µM (active)

Structure (SMILES): C[C@]12CC[C@H]3[C@@H](CCC4=CC(=O)CC[C@@]43C)[C@@H]1CC[C@@H]2O
- Potency [1]: 54.1 µM (active)
- Potency [2]: 30.4 µM (active)
- Potency [5]: inactive
- Potency [6]: inactive

Structure (SMILES): CC(=O)C(Cl)(Cl)Cl
- Potency [1]: 13.2 µM (active)
- Potency [3]: 16.6 µM (active)
- Potency [9]: 5.31 µM (active)
- Potency [4]: inactive
- Potency [5]: 26.4 µM (active)
- Potency [7]: 13.2 µM (active)
- Potency [6]: 5.9 µM (active)

Structure (SMILES): O=[N+]([O-])c1cc(C(F)(F)F)c(Cl)c([N+](=O)[O-])c1Cl
- Potency [1]: 0.386 µM (active)
- Potency [3]: 0.386 µM (active)
- Potency [5]: 54.5 µM (active)
- Potency [6]: 0.611 µM (active)

Structure (SMILES): CCOC(=O)OC1=C(c2cc(C)ccc2C)C(=O)NC12CCC(OC)CC2 (stereo unspecified)
- Potency [8]: inactive
- Potency [5]: inactive

Structure (SMILES): Oc1cc(Cl)c(Cl)c(Cl)c1
- Potency [1]: inactive
- Potency [3]: inactive
- Potency [8]: 32.9 µM (active)
- Potency [4]: inactive
- Potency [5]: inactive

Structure (SMILES): Nc1ccc(Sc2ccc(N)cc2)cc1
- Potency [3]: 62.9 µM (active)
- Potency [8]: inactive
- Potency [6]: inactive

Structure (SMILES): CC(=O)/C=C/c1ccc2c(c1)OCO2
- Potency [3]: 61.4 µM (active)
- Potency [8]: inactive
- Potency [9]: 12.4 µM (active)
- Potency [4]: inactive
- Potency [7]: 61.4 µM (active)

Structure (SMILES): O=C(CCl)Nc1ccccc1
- Potency [1]: 10.9 µM (active)
- Potency [3]: 5.45 µM (active)
- Potency [9]: 15.5 µM (active)
- Potency [4]: inactive
- Potency [5]: 54.5 µM (active)
- Potency [7]: 27.3 µM (active)
- Potency [6]: 24.3 µM (active)

Structure (SMILES): N#CC(Cl)Cl
- Potency [2]: 59.5 µM (active)
- Potency [7]: inactive
- Potency [6]: 59.5 µM (active)

Structure (SMILES): O=C1NCN(c2ccccc2)C12CCN(CC1COc3ccccc3O1)CC2 (stereo unspecified)
- Potency [1]: 23.7 µM (active)
- Potency [2]: inactive
- Potency [8]: inactive
- Potency [5]: inactive

Structure (SMILES): ClC1=C(Cl)[C@]2(Cl)[C@@H]3[C@@H]4C[C@@H]([C@H]5O[C@@H]45)[C@@H]3[C@@]1(Cl)C2(Cl)Cl
- Potency [2]: 14.5 µM (active)
- Potency [3]: 25.8 µM (active)
- Potency [6]: 40.9 µM (active)

Structure (SMILES): S=C=Nc1cccc2ccccc12
- Potency [2]: 60.5 µM (active)
- Potency [8]: inactive
- Potency [9]: 48.5 µM (active)
- Potency [4]: inactive
- Potency [6]: inactive

Structure (SMILES): O=c1[nH]c2ccccc2n1CCCN1CCC(n2c(=O)[nH]c3cc(Cl)ccc32)CC1
- Potency [1]: 26.6 µM (active)
- Potency [3]: 23.7 µM (active)
- Potency [8]: inactive
- Potency [5]: inactive

Structure (SMILES): C[C@]12CC[C@@H]3c4ccc(OC(=O)N(CCCl)CCCl)cc4CC[C@H]3[C@@H]1CC[C@@H]2O
- Potency [1]: inactive
- Potency [6]: inactive

Structure (SMILES): CN(C)C(=S)[S-].CN(C)C(=S)[S-].[Cu+2]
- Potency [1]: 14.9 µM (active)
- Potency [8]: 2.99 µM (active)
- Potency [6]: 1.49 µM (active)

Structure (SMILES): C=CC(=O)OCCCCOC(=O)C=C
- Potency [1]: 27.3 µM (active)
- Potency [3]: 27.3 µM (active)
- Potency [5]: inactive
- Potency [6]: 17.2 µM (active)

Structure (SMILES): COc1cc(C=O)cc2c1[C@H](COC(N)=O)[C@]1(OC(C)=O)ON2C[C@H]2[C@@H]1N2C(C)=O
- Potency [1]: 0.0154 µM (active)
- Potency [3]: 0.0069 µM (active)
- Potency [6]: 0.864 µM (active)

Structure (SMILES): CCCSP(=O)(OCC)SCCC
- Potency [1]: 28.3 µM (active)
- Potency [3]: 39.9 µM (active)
- Potency [8]: inactive
- Potency [9]: inactive
- Potency [4]: inactive
- Potency [5]: inactive

Structure (SMILES): CN(C)[C@@H]1C(=O)C(C(N)=O)=C(O)[C@@]2(O)C(=O)C3=C(O)c4c(O)ccc(Cl)c4[C@@](C)(O)[C@H]3C[C@@H]12
- Potency [1]: inactive
- Potency [3]: inactive and 62.4 µM (active)
- Potency [5]: inactive
- Potency [6]: inactive

Structure (SMILES): CCCCCCCCCCCCCCC(Br)C(=O)O (stereo unspecified)
- Potency [2]: 24.3 µM (active)
- Potency [5]: inactive
- Potency [6]: 43.3 µM (active)

Structure (SMILES): CS(=O)(=O)c1ccc(C(=O)C2C(=O)CCCC2=O)c([N+](=O)[O-])c1
- Potency [2]: 44 µM (active)
- Potency [3]: 45.6 µM (active)
- Potency [5]: inactive
- Potency [6]: 55.4 µM (active)

Structure (SMILES): Oc1ccc(C2(c3ccc(O)cc3)CCCCC2)cc1
- Potency [2]: 65 µM (active)
- Potency [3]: 57.9 µM (active)
- Potency [6]: 57.9 µM (active)

Structure (SMILES): CCCCCCCCCCCCBr
- Potency [1]: 27.3 µM (active)
- Potency [2]: 13.7 µM (active)
- Potency [3]: 30.6 µM (active)
- Potency [6]: inactive

Structure (SMILES): COc1cc(N)c(Cl)cc1C(=O)NC1CN2CCC1CC2 (stereo unspecified)
- Potency [1]: inactive
- Potency [3]: inactive
- Potency [5]: inactive
- Potency [6]: inactive

Structure (SMILES): Cn1cc(C2=C(c3cn(C4CCN(Cc5ccccn5)CC4)c4ccccc34)C(=O)NC2=O)c2ccccc21
- Potency [1]: inactive
- Potency [2]: inactive
- Potency [3]: inactive
- Potency [6]: inactive

Structure (SMILES): ClC1=C(Cl)C2(Cl)C3C(Cl)C=CC3C1(Cl)C2(Cl)Cl (stereo unspecified)
- Potency [1]: inactive and 48.6 µM (active)
- Potency [3]: 68.6 µM (active)
- Potency [8]: inactive
- Potency [5]: inactive
- Potency [6]: 30.8 µM (active) and 54.5 µM (active)

Structure (SMILES): CCCCCCCCc1ccc(O)cc1
- Potency [1]: 21.8 µM (active)
- Potency [3]: 25.2 µM (active)
- Potency [4]: inactive
- Potency [7]: inactive
- Potency [6]: 46.1 µM (active)
